Assay results reported in PubChem BioAssay.
Calls of active or inactive are those of the source.

How the values were obtained:
[1] = small molecules captured by biotinylated probe aFSTL3 – biochemical, small-molecule microarray, fluorescence 635/667, stem cell growth factor project, primary screen (AID 1064); conditions: higher = more signal;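 further: measures binding of the biotinylated anti-FSTL3 antibody to printed compounds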
[2] = binders from COS7 lysate, DM2A8 probe, primary screen, torsin A project, cell lysate, small-molecule microarray, fluorescence 635/667 (AID 1065); conditions: higher = more signal, COS7 lysate expressing mutant human TOR1A
[3] = small molecules captured by biotinylated probe aFGF2 – biochemical, small-molecule microarray, fluorescence 635/667, stem cell growth factor project, primary screen (AID 1067); conditions: higher = more signal;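 further: measures binding of biotinylated aFGF2 protein to printed compounds on slides; z-score merges feature fluorescence and signal-to-noise across triplicate slides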
[4] = small molecules captured by biotinylated probe aFGF10 – biochemical, small-molecule microarray, fluorescence 635/667, stem cell growth factor project, primary screen (AID 1071); conditions: higher = more signal;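 further: score merges 667 nm spot intensity and signal to noise from triplicate slides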
[5] = biological target: Neurogenic locus notch homolog protein 2 (Homo sapiens) (UniProt Q04721); experiment: small molecules binding Notch2 protein – biochemical, small-molecule microarray, 635 nm fluorescence, stem cell growth factors, primary screen (AID 1073); conditions: higher = more signal
[6] = biological target: Pro-neuregulin-1, membrane-bound isoform (Homo sapiens) (UniProt Q02297); experiment: small molecules binding neuregulin-1 protein – biochemical, small-molecule microarray, fluorescence 635/667, psychiatric disease protein project, primary screen (AID 1075); conditions: NRG1 binding, 635 nm fluorescence, higher = more signal;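 further: score combines 667 nm spot fluorescence with signal to noise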
[7] = tested on: Neuregulin-1 EGF-like domain; experiment: small molecules binding NRG1 EGF domain – biochemical, small-molecule microarray, 635 nm fluorescence, primary screen (AID 1081); conditions: higher = more signal;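 further: binding of the protein to compounds printed on small-molecule microarray slides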
[8] = FRG1 expression reporter modulators in myotubes – cell-based, C2C12 myotubes, firefly/Renilla luciferase, luminescence, FRG1 inhibition for FSHD, primary screen (AID 1084); conditions: FRG1 promoter luciferase, higher = more signal, called active from +8 up or from −8 down
[9] = small molecules captured by biotinylated probe aFST – biochemical, small-molecule microarray, fluorescence 635/667, stem cell growth factor project, primary screen (AID 1086); conditions: higher = more signal;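 further: score merges 667 nm fluorescence with signal-to-noise of each printed compound spot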
[10] = binders of probe aHhip on microarray, primary screen, stem cell growth factor project, biochemical, small-molecule microarray, fluorescence 635/667 (AID 1087); conditions: higher = more signal;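 further: score merges spot fluorescence at 667nm with spot signal to noise ratio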

Chain of Neurogenic locus notch homolog protein 2 (Homo sapiens) (Q04721 whole entry, looked up, canonical isoform): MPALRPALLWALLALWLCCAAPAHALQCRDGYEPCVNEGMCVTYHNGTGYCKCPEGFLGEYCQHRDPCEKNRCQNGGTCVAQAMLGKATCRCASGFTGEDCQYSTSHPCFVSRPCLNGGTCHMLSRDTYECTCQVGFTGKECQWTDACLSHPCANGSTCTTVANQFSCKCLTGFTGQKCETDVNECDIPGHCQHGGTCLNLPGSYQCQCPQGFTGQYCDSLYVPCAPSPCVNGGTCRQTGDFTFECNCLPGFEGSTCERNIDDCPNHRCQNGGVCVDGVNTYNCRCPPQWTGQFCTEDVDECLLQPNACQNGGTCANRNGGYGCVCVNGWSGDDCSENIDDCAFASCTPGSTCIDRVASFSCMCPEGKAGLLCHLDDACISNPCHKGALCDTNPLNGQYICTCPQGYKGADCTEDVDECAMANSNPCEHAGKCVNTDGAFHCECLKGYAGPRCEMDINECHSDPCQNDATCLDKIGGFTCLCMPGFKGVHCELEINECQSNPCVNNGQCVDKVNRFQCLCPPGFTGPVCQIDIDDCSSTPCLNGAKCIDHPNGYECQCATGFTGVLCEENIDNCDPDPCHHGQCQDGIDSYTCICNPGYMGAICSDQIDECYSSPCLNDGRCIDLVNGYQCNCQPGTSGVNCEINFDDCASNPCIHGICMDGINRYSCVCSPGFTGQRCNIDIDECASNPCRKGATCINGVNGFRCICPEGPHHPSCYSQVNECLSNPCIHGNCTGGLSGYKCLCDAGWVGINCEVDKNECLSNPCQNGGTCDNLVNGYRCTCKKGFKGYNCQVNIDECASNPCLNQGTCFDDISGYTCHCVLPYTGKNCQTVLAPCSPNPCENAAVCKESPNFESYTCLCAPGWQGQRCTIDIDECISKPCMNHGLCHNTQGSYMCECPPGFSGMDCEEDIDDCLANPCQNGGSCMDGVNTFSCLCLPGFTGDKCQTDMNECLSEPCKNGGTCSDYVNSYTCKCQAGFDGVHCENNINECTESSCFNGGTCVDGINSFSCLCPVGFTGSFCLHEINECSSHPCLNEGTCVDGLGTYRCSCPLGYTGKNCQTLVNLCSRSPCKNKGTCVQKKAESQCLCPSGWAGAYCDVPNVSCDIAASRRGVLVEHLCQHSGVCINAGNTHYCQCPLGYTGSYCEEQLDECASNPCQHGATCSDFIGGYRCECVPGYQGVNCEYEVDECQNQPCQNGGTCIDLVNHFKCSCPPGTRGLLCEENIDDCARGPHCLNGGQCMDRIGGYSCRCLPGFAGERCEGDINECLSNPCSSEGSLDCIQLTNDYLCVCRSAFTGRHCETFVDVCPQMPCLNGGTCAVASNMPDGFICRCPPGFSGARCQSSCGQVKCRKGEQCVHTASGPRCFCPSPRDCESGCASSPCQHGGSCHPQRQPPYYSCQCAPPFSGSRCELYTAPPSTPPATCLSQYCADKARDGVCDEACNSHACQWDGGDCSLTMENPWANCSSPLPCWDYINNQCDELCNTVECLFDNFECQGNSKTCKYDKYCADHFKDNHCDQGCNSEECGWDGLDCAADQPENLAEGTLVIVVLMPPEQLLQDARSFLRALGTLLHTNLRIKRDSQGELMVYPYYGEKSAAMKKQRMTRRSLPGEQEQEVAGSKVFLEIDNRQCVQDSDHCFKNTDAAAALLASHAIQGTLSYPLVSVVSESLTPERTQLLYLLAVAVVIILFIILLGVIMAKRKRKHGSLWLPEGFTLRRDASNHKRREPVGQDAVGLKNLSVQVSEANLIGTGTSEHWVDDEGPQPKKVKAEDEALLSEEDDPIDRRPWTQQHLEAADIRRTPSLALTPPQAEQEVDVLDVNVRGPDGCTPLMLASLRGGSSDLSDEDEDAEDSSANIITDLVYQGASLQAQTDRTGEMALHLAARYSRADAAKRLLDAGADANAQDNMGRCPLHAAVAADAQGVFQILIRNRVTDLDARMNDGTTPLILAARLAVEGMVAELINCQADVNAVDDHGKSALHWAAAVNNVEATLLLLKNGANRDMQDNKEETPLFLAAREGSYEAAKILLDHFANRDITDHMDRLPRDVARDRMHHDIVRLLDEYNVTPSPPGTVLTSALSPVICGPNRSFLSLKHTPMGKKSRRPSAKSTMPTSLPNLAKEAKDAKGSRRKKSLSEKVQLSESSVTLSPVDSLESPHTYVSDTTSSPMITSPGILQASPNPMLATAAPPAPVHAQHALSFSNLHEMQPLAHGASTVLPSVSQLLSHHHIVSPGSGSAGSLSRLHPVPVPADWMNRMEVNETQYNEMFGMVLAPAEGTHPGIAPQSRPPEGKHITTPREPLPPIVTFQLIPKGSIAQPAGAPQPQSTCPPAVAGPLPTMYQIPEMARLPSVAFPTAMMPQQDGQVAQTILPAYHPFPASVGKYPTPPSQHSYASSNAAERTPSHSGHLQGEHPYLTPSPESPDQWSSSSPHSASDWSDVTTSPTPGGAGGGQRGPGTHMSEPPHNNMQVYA
Chain of Pro-neuregulin-1, membrane-bound isoform (Homo sapiens) (Q02297 whole entry, looked up, the tested form may be a part, canonical isoform): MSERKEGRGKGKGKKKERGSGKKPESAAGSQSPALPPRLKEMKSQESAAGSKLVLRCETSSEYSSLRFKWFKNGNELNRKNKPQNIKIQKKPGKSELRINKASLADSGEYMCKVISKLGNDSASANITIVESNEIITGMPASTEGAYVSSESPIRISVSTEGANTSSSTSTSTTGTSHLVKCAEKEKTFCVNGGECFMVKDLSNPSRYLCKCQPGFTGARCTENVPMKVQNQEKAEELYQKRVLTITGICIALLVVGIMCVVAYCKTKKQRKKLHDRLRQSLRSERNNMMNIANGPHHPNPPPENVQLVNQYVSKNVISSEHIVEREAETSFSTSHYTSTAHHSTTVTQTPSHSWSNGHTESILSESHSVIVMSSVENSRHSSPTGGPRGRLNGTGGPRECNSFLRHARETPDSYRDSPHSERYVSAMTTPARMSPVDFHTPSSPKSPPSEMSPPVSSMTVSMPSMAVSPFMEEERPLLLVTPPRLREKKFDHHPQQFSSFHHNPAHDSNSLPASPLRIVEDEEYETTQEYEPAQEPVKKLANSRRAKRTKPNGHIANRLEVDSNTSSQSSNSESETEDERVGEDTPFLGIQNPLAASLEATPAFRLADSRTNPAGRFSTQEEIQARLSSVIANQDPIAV

Row | SMILES | composite z-score [1] | composite z-score [2] | composite z-score [3] | composite z-score [4] | composite z-score [5] | composite z-score [6] | composite z-score [7] | z-score [8] | composite z-score [9] | composite z-score [10]
1 | CCCC#C[Si](O[C@H](CC)c1cn([C@H](C)c2ccccc2)nn1)(C(C)C)C(C)C | -0.4 | 1.31 | -0.0407 | 0.468 | 0.97 | 0.0607 | 0.181 | 0.337 (inactive) | 0.593 | -0.407
2 | Cc1ccc(C(C)CC(O)C2C=CC3C(=O)N(c4ccccc4)C(=O)C3N2Nc2ccccc2)o1 (stereo not given) | -0.172 | -0.314 | -0.087 | 0.504 | 1.65 | 1.18 | 1.21 | -0.0963 (inactive) | 1.51 | 0.113
3 | Oc1ccc2cc[n+](Cc3cc4c(cc3Br)OCO4)cc2c1 | 0.254 | 0.0899 | -0.0148 | -0.903 | -1.69 | -0.614 | 0.565 | 0.985 (inactive) | -0.164 | -0.236
4 | CN(C)c1ccc(C(O)C2C=CC3C(=O)NC(=O)C3N2Nc2ccccn2)cc1 (stereo not given) | -0.142 | 1.55 | -0.0982 | 0.68 | 1.5 | 1.15 | 1.41 | 2.15 (inactive) | 0.995 | -0.134
5 | CCOC(=O)C1=C[C@@H](C(C)C)N(S(=O)(=O)c2ccc(C)cc2)[C@H]1c1ccc(C(F)(F)F)cc1 | -0.235 | 0.231 | 0.112 | 1.05 | 1.67 | 0.497 | 1.22 | -2.54 (inactive) | 1.69 | 0.0873
6 | C=CCC(OC(C)=O)[C@@H]1[C@@H](N(Cc2cc3ccccc3o2)C(=O)Cc2ccc(F)cc2)c2cc(OCCCO)ccc2N1C(=O)Cc1ccc2ccccc2c1 (stereo not given in full) | -0.367 | -0.804 | -0.017 | -0.469 | -0.665 | -0.436 | 0.112 | -1.47 (inactive) | 0.0652 | -0.306
7 | CCOC(=O)C=Cc1cccc(C)c1O | -0.071 | -0.232 | -0.0348 | -0.0154 | 0.177 | 0.306 | -0.155 | 1.5 (inactive) | -0.488 | -0.236
8 | COC(=O)C1=CC(CCCO)=CC(c2ccc(CN3CCCC3)cc2)N(Cc2cccc(OC(F)(F)F)c2)C=C1C(=O)OC (stereo not given) | 0.928 | -0.185 | -0.0361 | 0.419 | 1.44 | 1.79 | 1.11 | -0.616 (inactive) | 0.857 | -0.0994
9 | CCCCC(CC)C(O)C1C=CC2C(=O)N(C)C(=O)C2N1Nc1ccccc1 (stereo not given) | -0.245 | 0.0145 | -0.0454 | 0.264 | 0.846 | 0.517 | 1.16 | -0.373 (inactive) | 0.388 | -0.0994
10 | COCCOC(=O)N1C(=O)[C@@]2(c3ccccc31)[C@H](C(=O)NC[C@H](O)c1ccccc1)[C@H]1C(=O)O[C@H](c3ccccc3)[C@H](c3ccccc3)N1[C@@H]2c1ccc(O)cc1 | -0.19 | 0.23 | 0.0017 | 0.941 | 1.55 | 0.57 | 1.25 | -0.677 (inactive) | 0.839 | 0.689
11 | NC(=O)NCC#Cc1ccc2c(c1)[C@]1(C(=O)N2)[C@H](c2ccccc2OCCO)N2[C@H](c3ccccc3)[C@H](c3ccccc3)OC(=O)[C@H]2[C@@H]1C(=O)NC[C@H](O)c1ccccc1 | -0.0058 | 1.37 | -0.085 | 0.262 | -0.667 | 0.319 | -0.32 | -0.308 (inactive) | -0.312 | -0.122
12 | C=CCNC(=O)[C@H]1[C@@H]2C(=O)O[C@@H](c3ccccc3)[C@@H](c3ccccc3)N2[C@@H](c2ccccc2OCCO)[C@]12C(=O)N(C(=O)OCCOC)c1ccc(C#CC3(O)CCCCCC3)cc12 | -0.192 | 0.281 | 0.0376 | 0.434 | 0.776 | 1.04 | 1.2 | -2.54 (inactive) | 0.339 | 0.0176
13 | O=C(c1ccccc1)N1C(=O)[C@]2(Cc3ccccc31)N=C(c1ccc(OCCCO)cc1)O[C@@H]2c1ccccc1 | -0.203 | -0.0033 | -0.061 | 0.821 | 0.562 | 1.61 | 1.3 | -1.76 (inactive) | 0.313 | 0.252
14 | O=C1C[C@]2(c3ccc([N+](=O)[O-])cc3)C(=O)N(C3CC3)c3cc(CO)ccc3[C@H]2N1CC12CC3CC(CC(C3)C1)C2 | -0.224 | -0.622 | -0.0825 | -0.0253 | -0.562 | -0.0609 | -0.5 | -0.0608 (inactive) | 0.0196 | -0.258
15 | CN(C)C(=O)[C@]1(Cc2ccccc2CN=[N+]=[N-])N=C(c2ccc(OCCCO)cc2)O[C@@H]1c1ccccc1 | 0.168 | -0.242 | 0.0577 | 0.863 | 0.666 | 1.62 | 0.96 | -3.49 (inactive) | 0.694 | -0.0618
16 | CC(=O)NCCCC[C@@H]1NC(=O)[C@@H]2C[C@H](C(=O)NCCCCCN)[C@H](c3ccc(O)cc3)N2C1=O | 0.95 | 1.25 | 0.088 | 0.864 | 0.702 | 0.995 | 1.43 | 0.604 (inactive) | 0.491 | -0.334
17 | [N-]=[N+]=Nc1ccccc1[C@@H]1OC(c2ccc(OCCCO)cc2)=N[C@]1(Cc1ccccc1)C(=O)N1CCCCC1 | 0.0153 | 1 | 0.122 | 0.9 | 1.39 | 1.37 | 1.28 | -2.33 (inactive) | 1.46 | 0.249
18 | CCOC(=O)C[C@H]1[C@H](OC(=O)c2ccc(C(=O)c3ccccc3)cc2)[C@@H](NC(=O)CC(C)C)c2cc(OCCCO)ccc2N1C(=O)c1ccccc1 | -0.399 | 0.275 | -0.0266 | 0.542 | 1.2 | 0.807 | 0.996 | -0.16 (inactive) | 0.766 | 0.0129
19 | CC(C)=C1C(=O)C(c2ccccc2)=C2CN3C(=O)N(CCc4ccccc4)C(=O)[C@]3(Cc3ccc(C(F)(F)F)cc3)[C@H]21 | 1.11 | -0.192 | 0.0977 | -0.122 | 0.816 | 0.757 | 0.844 | 0.845 (inactive) | 0.693 | 0.281
20 | COc1cc(C(O)C2C=CC3C(=O)N(C)C(=O)C3N2Nc2ccccc2)cc(OC)c1OC (stereo not given) | 1.3 | 0.723 | 0.341 | 0.602 | 1.25 | 1.83 | 1.35 | -0.818 (inactive) | 1.53 | 0.592
21 | COCCOC(=O)N1C(=O)[C@@]2(c3cc(C#CC4=CCCCC4)ccc31)[C@H](c1ccccc1OCCO)N1[C@H](c3ccccc3)[C@H](c3ccccc3)OC(=O)[C@H]1[C@@H]2C(=O)N1CCN(c2ncccn2)CC1 | -0.463 | 0.434 | -0.0536 | 0.538 | 1.07 | 0.373 | 1.13 | -0.624 (inactive) | 0.469 | -0.321
22 | COCCOC(=O)N1C(=O)[C@@]2(c3cc(C#CCCO)ccc31)[C@H](c1ccc(OCCO)cc1)N1[C@H](c3ccccc3)[C@H](c3ccccc3)OC(=O)[C@H]1[C@@H]2C(=O)Nc1nc2ccccc2s1 | 0.878 | 0.68 | 0.0943 | 0.575 | 0.586 | 0.222 | 1.1 | 2.92 (inactive) | 1.24 | 0.547
23 | O=C1N(CCS(=O)(=O)c2ccccc2)c2ccccc2[C@H]2OC(c3ccc(OCCCO)cc3)=N[C@@]12Cc1ccccc1 | 0.529 | 0.756 | 0.0918 | 0.102 | 0.918 | -0.0845 | 1.29 | -0.375 (inactive) | 0.772 | -0.0663
24 | CC(C)(C)OC(=O)CC[C@@]1(C(=O)NCC(O)CO)N=C(c2ccc(OCCCO)cc2)O[C@@H]1c1ccccc1CN=[N+]=[N-] (stereo not given in full) | 0.316 | 1.86 | -0.0249 | 0.426 | 1.49 | 1.01 | 1.48 | 3.3 (inactive) | 0.544 | -0.0994
25 | CCCCCN1CC=CC23O[C@@H]4/C=C\CCCOC(=O)C4[C@H]2C(=O)N(C(C)CO)[C@@H]3C1=O (stereo not given in full) | 0.378 | -1.3 | -0.219 | -0.756 | -0.814 | 1.15 | 1.16 | -0.508 (inactive) | -0.738 | -0.399
26 | COCCOC(=O)N1C(=O)[C@@]2(c3cc(C#CC4(O)CCCCCC4)ccc31)[C@H](C(=O)Nc1nc3ccccc3s1)[C@H]1C(=O)O[C@H](c3ccccc3)[C@H](c3ccccc3)N1[C@@H]2c1ccc(O)cc1 | -0.304 | 0.442 | -0.0202 | 0.539 | 1.24 | 1.46 | 1.2 | 0.21 (inactive) | 1.47 | 0.107
